Assay results reported in PubChem BioAssay AID720533 (National Center for Advancing Translational Sciences (NCATS), 2013).
Several values for one entry are separate records, joined by “and”; a condition that tells them apart may be missing. Equal values may be shown once. Screen size: about 18,000 compounds; about 750 (4.2%) were called active. Inconclusive results (about 13%) are left out. Calls come from the whole dose curve; tested in HEK293 cells. The full list was thinned out, with actives kept by preference. Starred links: 1 amine or outer side, 2 acyl side, 3 side chain; linkers in the order of their positions; H or OH if unused. Positions of bridges follow the written chain, without caps; N, C: chain ends. Non-standard residues stand in square brackets, D forms with d. Residues, ends and D or L forms follow the SMILES beside them. *: point of attachment. X15 = NC1=N[C@@H]([C@H](N[*:1])C(=O)[*:2])C[C@H](O)N1; ΔAla(Z-3-ureido) = NC(=O)N/C=C(\N)C(=O)O; β3hOrn = NCCC[C@H](N)CC(=O)*; Dap = NC[C@H](N)C(=O)O

Assay: qHTS for Inhibitors of binding or entry into cells for Lassa Virus
Conditions: Lassa virus pseudotyped entry inhibition, cell-based qHTS; series mostly up to 49.2 µM; activity change, negative = inhibition: at the top concentration
% is set by controls: 0 for no effect and ±100 for the full control effect; potency is the fitted concentration of half-maximal effect.

| SMILES | activity change, negative = inhibition | Potency |
| --- | --- | --- |
| CNc1ncnc2ccc(-c3cccc(NS(C)(=O)=O)c3)cc12 | -5.28% (inactive) |  |
| C/C(Nc1ccc2oc(=O)ccc2c1)=C1/C(=O)CC2[C@@H]1C2(C)C (some centres undefined) | -4.73% (inactive) |  |
| Cc1ccc(-c2ccc(CN3C(C(C)C)C(=O)N(Cc4cn(CCC5OCCCO5)nn4)CCS3(=O)=O)cc2)cc1 (centres undefined) | -14.3% (inactive) |  |
| C/C=C(\C)C(=O)OC1C(OC(=O)C2(C)OC2C)c2cc3ccc(=O)oc3cc2OC1(C)C (centres undefined) | 4.77% (inactive) |  |
| CCOC(=O)C1=NO[C@@]2(C=C(Br)C(=O)[C@H]3O[C@H]32)C1 | -19.1% (inactive) |  |
| CCCCCC(=O)N1C[C@H](n2cc(COC(=O)c3ccccc3)nn2)[C@@H](O)C[C@H]1c1ccc(Cl)cc1 | -9.09% (inactive) |  |
| O=c1cc(CN2CCCCCCC2)c2c(ccc3ccccc32)o1 | -12.8% (inactive) |  |
| COc1ccc(CNS(=O)(=O)c2cc(Br)ccc2Br)cc1 | 15.9% (inactive) |  |
| Nc1nc2c(nc(Cl)n2C2OC(CO)C(O)C2O)c(=O)[nH]1 (centres undefined) | -8.45% (inactive) |  |
| CCCCCCN1C[C@H](O)[C@@H](n2cc(COC(=O)c3ccccc3)nn2)C[C@H]1c1ccc(Cl)cc1 | -31.6% (inactive) |  |
| CC(O)[C@@H](N)C(=O)O (some centres undefined) | -10.8% (inactive) |  |
| CCN1CCN(C(=O)N[C@@H](C(=O)N[C@@H]2C(=O)N3C(C(=O)O)=C(CSc4nnnn4C)CS[C@H]23)c2ccc(O)cc2)C(=O)C1=O | -8.09% (inactive) |  |
| Cc1c(O)cc(O)c2c(=O)c(-c3ccc(O)cc3)coc12 | 9.52% (inactive) |  |
| OCC1CCCN(c2nc3cc4c(cc3cc2CNCc2cccs2)OCO4)C1 (centres undefined) | -0.156% (inactive) |  |
| NCCC[C@H](N)CC(=O)N[C@H]1CNC(=O)[C@H]([C@H]2C[C@H](O)NC(N)=N2)NC(=O)/C(=C/NC(N)=O)NC(=O)[C@H](CO)NC(=O)[C@H](CO)NC1=O (β3hOrn-[Dap]SS[ΔAla(Z-3-ureido)][X15]; lactam 1-C) | 6.4% (inactive) |  |
| O=c1c(O)c(-c2ccc(O)cc2)oc2ccccc12 | -13.3% (inactive) |  |
| CC(C)[C@@H](CC(=O)N[C@@H]1CCNC[C@H]1C(=O)N[C@H](CC(=O)N[C@@H](CCC(=O)O)CC(=O)O)Cc1ccccc1)NC(=O)C[C@H](CO)NC(=O)[C@@H]1CNCC[C@H]1N | -0.433% (inactive) |  |
| COc1ccc(O[C@H]2C=C[C@@H](c3ccccc3)O[C@H]2COC(=O)CCC(C)=NOC[C@@H](C)[C@H](OCc2ccccc2)C(C)C)cc1 | -27.6% [at 8.59 µM] (inactive) |  |
| CCCCCCc1cc2cc(OC)c(OC)cc2c2c(C(=O)OC)c(C(=O)OC)c(C(=O)OC)n12 | -14.4% [at 8.59 µM] (inactive) |  |
| CCOC(=O)CCN1C(=O)[C@@H]2[C@H]3[C@H](O)[C@H](O)CC(=NOCC(C)C)[C@@H]3CC[C@H]2C1=O | -24.6% [at 8.59 µM] (inactive) |  |

| SMILES | activity change, negative = inhibition | Potency |
| --- | --- | --- |
| CCOC(=O)C1C/C(=C\C(C)=O)c2cccc(C(F)(F)F)c2O1 (centres undefined) | 7.88% (inactive) |  |
| COc1ccc(CN(C)CCn2cc(C(=O)N3CCSCC3)nn2)cc1C | -12% (inactive) |  |
| COc1c(O)cc2oc(-c3ccc(O)c(O)c3)cc(=O)c2c1O | -13.1% (inactive) |  |
| COc1ccc(C2=C(N3CCc4ccccc43)C(=O)NC2=O)cc1 | -26.5% (inactive) |  |
| COC(=O)c1c(OCc2ccc(F)cc2)cc(=O)n2c1CCN(Cc1ccc3cccnc3c1)CC2 | -12.1% (inactive) |  |
| Nc1nc(/C(=C/CC(=O)O)C(=O)N[C@@H]2C(=O)N3C(C(=O)O)=CCS[C@H]23)cs1 | -7.09% (inactive) |  |
| CN1CC(O)c2cc(N=NC(N)=O)c(O)cc21 (centres undefined) | -5.48% (inactive) |  |
| CNC(=O)C[C@H]1C(=O)N(Cc2ccccc2)C[C@@H]1CSC | 7.21% (inactive) |  |
| CC[N+](C)(CC)CCC[n+]1c(-c2ccccc2)c2cc(N)ccc2c2ccc(N)cc21 |  | 3.16 µM (active) |
| Cc1cnc(C(=O)N2CCOc3ccc(CN4CCCC(C(=O)c5cccnc5)C4)cc3C2)[nH]1 (centres undefined) | -5.06% (inactive) |  |
| C[C@@H]1CC[C@H]2C(=O)N(Cc3ccc(Cl)cc3)C[C@@H](O)CN2[C@@H]1c1cccc(Br)c1 | 6.98% [at 8.59 µM] (inactive) |  |
| COC(=O)CC1c2ccccc2C(Cc2ccc(OC)cc2)=C(C)N1C(=O)OC (centres undefined) | 25.9% [at 8.59 µM] (inactive) and -25.2% [at 8.59 µM] (inactive) |  |
| COC(=O)C12C[C@@H](C)C3C(C)C(c4ccccc4C31)N2C(=O)C(F)(F)F (some centres undefined) | 4.36% [at 8.59 µM] (inactive) |  |
| Fc1ccc(Cl)cc1-c1nc(Nc2ccncc2)c2nccnc2n1 | -20.8% (inactive) |  |
| CC1OC(OCC2OC(Oc3c(-c4ccc(O)c(O)c4)oc4cc(O)cc(O)c4c3=O)C(O)C(O)C2O)[C@@H](O)C(O)C1O (some centres undefined) | -10.4% (inactive) |  |
| O=C(C1CCCCC1)N1C[C@@H](n2cc(C3CC3)nn2)[C@@H](O)C[C@@H]1c1ccccc1 | 14.9% (inactive) |  |
| Nc1nc(-c2ccc3c(c2)C(=Cc2cc(Br)c(O)c(Br)c2)C(=O)N3)cs1 | 9.64% (inactive) |  |
| COc1ccc(C2CC(=O)Oc3ccc(C(C)(C)C)cc32)cc1 (centres undefined) | -3.99% (inactive) |  |
| C=CCC(C)(O)c1ccco1 (centres undefined) | -0.27% (inactive) |  |
